Results reported in PubChem BioAssay (NCI).
Compounds without any hit were thinned out: in the full panel of roughly 83,000, 20% have a hit.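 Testing used 96-well plates and a 48-hour single-concentration exposure. Example: -40 means 40% of the starting cells died.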 Active and inactive are the calls of the source. Rule for the calls: active = growth percent below 10; inactive = the rest.

Columns and labels:
Assay in all cases: NCI-60 one-dose screen, 48 h (100 = growth as untreated, 0 = no growth, -100 = all killed)
Settings in all cases: 10 µM unless noted
SR leukemia = tested on: SR leukemia
RPMI-8226 leukemia = tested on: RPMI-8226 leukemia
OVCAR-8 ovarian = tested on: OVCAR-8 ovarian
OVCAR-5 ovarian = tested on: OVCAR-5 ovarian
OVCAR-4 ovarian = tested on: OVCAR-4 ovarian
SK-OV-3 ovarian = tested on: SK-OV-3 ovarian
IGROV1 ovarian = tested on: IGROV1 ovarian
OVCAR-3 ovarian = tested on: OVCAR-3 ovarian
HS 578T breast = tested on: HS 578T breast
NCI/ADR-RES ovarian = tested on: NCI/ADR-RES ovarian

Measured: growth

COc1cc(NC(C)CCCNC(C)C)c2ncccc2c1OC (stereo not given)
inactive: SR leukemia 110% | RPMI-8226 leukemia 87.7% | OVCAR-8 ovarian 91.3% | OVCAR-5 ovarian 91.4% | OVCAR-4 ovarian 76.1% | SK-OV-3 ovarian 96.3% | IGROV1 ovarian 75.9% | OVCAR-3 ovarian 70% | HS 578T breast 91.9% | NCI/ADR-RES ovarian 85.4%

CC(=O)N1N=C(c2ccc(Nc3nc(Nc4ccc(Cl)cc4)nc(Nc4ccc(Cl)cc4)n3)cc2)CC1c1ccco1 (stereo not given)
inactive: SR leukemia 64.9% | RPMI-8226 leukemia 34.5% | OVCAR-8 ovarian 83.2% | OVCAR-5 ovarian 105% | OVCAR-4 ovarian 97.3% | SK-OV-3 ovarian 124% | IGROV1 ovarian 89.4% | OVCAR-3 ovarian 104% | HS 578T breast 114% | NCI/ADR-RES ovarian 93.5%

Cc1c(-c2nc3ccc(F)cc3c(=O)[nH]2)c2ccccc2n1C
active: HS 578T breast 3.2%
inactive: SR leukemia 11.3% | RPMI-8226 leukemia 40.9% | OVCAR-8 ovarian 46.9% | OVCAR-5 ovarian 79.4% | OVCAR-4 ovarian 59.4% | SK-OV-3 ovarian 43.2% | IGROV1 ovarian 38.9% | OVCAR-3 ovarian 10.3% | NCI/ADR-RES ovarian 21.9%

Cc1oc(-c2ccc(Cl)cc2)nc1/C=C/C(=O)c1ccccc1
inactive: SR leukemia 93.7% | RPMI-8226 leukemia 90.9% | OVCAR-8 ovarian 98.7% | OVCAR-5 ovarian 115% | OVCAR-4 ovarian 79.4% | SK-OV-3 ovarian 100% | IGROV1 ovarian 93% | OVCAR-3 ovarian 97.5% | HS 578T breast 100% | NCI/ADR-RES ovarian 104%

O=C(Nc1nn(-c2ccc(Cl)cc2Cl)nc1-c1ccccc1)c1ccccc1
inactive: SR leukemia 46% | RPMI-8226 leukemia 75.7% | OVCAR-8 ovarian 103% | OVCAR-5 ovarian 92% | OVCAR-4 ovarian 106% | SK-OV-3 ovarian 117% | IGROV1 ovarian 95% | OVCAR-3 ovarian 90.7% | HS 578T breast 105% | NCI/ADR-RES ovarian 106%

Cc1cc(Cl)ccc1Nc1nc(C(F)(F)F)ccc1C(=O)N/N=C/c1ccc([N+](=O)[O-])cc1
inactive: HS 578T breast 97.3%
active: SR leukemia -1.84% | RPMI-8226 leukemia -72.6% | OVCAR-8 ovarian 9.08% | OVCAR-5 ovarian -18.6% | OVCAR-4 ovarian -11.6% | SK-OV-3 ovarian -14.9% | IGROV1 ovarian -35.1% | OVCAR-3 ovarian -18.1% | NCI/ADR-RES ovarian -32.8%

O=[N+]([O-])C1C(c2ccccc2)C12c1ccccc1-c1ccccc12 (stereo not given)
active: SR leukemia -14.8% | RPMI-8226 leukemia -17.3% | OVCAR-8 ovarian -28% | SK-OV-3 ovarian 2.18% | OVCAR-3 ovarian -31.2% | NCI/ADR-RES ovarian -27.4%
inactive: OVCAR-5 ovarian 23.9% | OVCAR-4 ovarian 57.2% | IGROV1 ovarian 20.5% | HS 578T breast 38.6%

Cc1ccc2c(n1)C(=O)c1[nH]c3ccccc3c1C2=O
inactive: SR leukemia 39.8% | RPMI-8226 leukemia 46.9% | OVCAR-8 ovarian 53% | OVCAR-5 ovarian 67.9% | OVCAR-4 ovarian 22.2% | SK-OV-3 ovarian 85.6% | IGROV1 ovarian 33.8% | HS 578T breast 69.2% | NCI/ADR-RES ovarian 58.6%
active: OVCAR-3 ovarian -5.11%

COc1ccc(/C=C2\COc3ccc(O)c(O)c3C2=O)cc1
inactive: SR leukemia 21.6% | OVCAR-4 ovarian 48.4% | SK-OV-3 ovarian 63.5% | OVCAR-3 ovarian 11.1% | HS 578T breast 19.5%
active: RPMI-8226 leukemia 4.17% | OVCAR-8 ovarian 7.39% | OVCAR-5 ovarian -12.3% | IGROV1 ovarian 1.03% | NCI/ADR-RES ovarian 6.53%

O=C(/C=C/c1ccc(Cl)cc1)c1cccc(Nc2nc(Nc3ccccc3)nc(Nc3ccccc3)n2)c1
inactive: SR leukemia 60.5% | OVCAR-8 ovarian 94.9% | OVCAR-5 ovarian 92.9% | OVCAR-4 ovarian 83.6% | SK-OV-3 ovarian 108% | IGROV1 ovarian 13.5% | OVCAR-3 ovarian 84.7% | HS 578T breast 92.7% | NCI/ADR-RES ovarian 91.9%
active: RPMI-8226 leukemia -43.9%

Clc1ccc2c(c1)N(c1ncnc3ccc(-c4cnc5[nH]ncc5c4)cc13)CC2
inactive: SR leukemia 24.3% | RPMI-8226 leukemia 16.9% | OVCAR-8 ovarian 30% | OVCAR-5 ovarian 20.3% | OVCAR-4 ovarian 26.9% | OVCAR-3 ovarian 24.5% | NCI/ADR-RES ovarian 40.4%
active: SK-OV-3 ovarian -1.55% | IGROV1 ovarian 0.128% | HS 578T breast -17%

CCCCCCCCn1ccc2cc(NC(=O)CN3CCN(c4nc(C)cc(Cl)n4)CC3)ccc21
inactive: SR leukemia 23.5% | RPMI-8226 leukemia 99.3% | OVCAR-8 ovarian 106% | OVCAR-5 ovarian 102% | OVCAR-4 ovarian 83.7% | SK-OV-3 ovarian 110% | IGROV1 ovarian 74.4% | OVCAR-3 ovarian 109% | HS 578T breast 89.9% | NCI/ADR-RES ovarian 93.2%

C=CCn1c(SCC(=O)Nc2ccc(C(=O)/C=C/c3cc4cc(OC)ccc4nc3Cl)cc2)nnc1-c1ccc(Br)cc1
active: RPMI-8226 leukemia -19.8%
inactive: SR leukemia 58.4% | OVCAR-8 ovarian 79.8% | OVCAR-5 ovarian 99.2% | OVCAR-4 ovarian 84.8% | SK-OV-3 ovarian 95.7% | IGROV1 ovarian 78.4% | OVCAR-3 ovarian 97.4% | HS 578T breast 89.2% | NCI/ADR-RES ovarian 92.3%
